# Results reported in the supplement of paper PMC8866396.
# ± gives the standard deviation of the averaged measurements.
# System: IL-6-GFP PC-9GR
# Assay: cell viability (CCK-8 OD) relative to DMSO control (fraction of control); higher = more viable cells
# Conditions: compound concentration: 10 uM; treatment time: 48 h
# How it was run: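 PC-9 and PC-9GR lung cancer cells carrying a lentiviral construct that overexpresses IL-6-GFP were seeded in 96-well plates at 3000 cells/well. Every compound in a purchased 510-compound library was applied at a final 10 μM for 48 h, and a parallel set of plates was kept for GFP imaging. Cell viability was read by CCK-8 absorbance, taking each well's optical density as a ratio to the vehicle control well. Two independent replicates were run.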
row,Compound,cell viability
1,O=C(Nc1cnn2ccc(N3CCCC3c3cc(F)ccc3F)nc12)N1CCC(O)C1.O=S(=O)(O)O (configuration not stated) [Larotrectinib (LOXO-101) sulfate],0.802 ± 0.05
2,CNC1CCC(c2ccc(Cl)c(Cl)c2)c2ccccc21.Cl (configuration not stated) [Sertraline HCl],0.338 ± 0.063
3,CC(C)C(=O)OCC(=O)C12OC(C3CCCCC3)OC1CC1C3CCC4=CC(=O)C=CC4(C)C3C(O)CC12C (configuration not stated) [Ciclesonide],0.855 ± 0.11
4,CCCC(=O)OC1(C(=O)CO)CCC2C3CCC4=CC(=O)CCC4(C)C3C(O)CC21C (configuration not stated) [Hydrocortisone butyrate],0.857 ± 0.11
5,Cc1oncc1C(=O)Nc1ccc(C(F)(F)F)cc1 [Leflunomide],1.1 ± 0.067
6,COc1cc2ncnc(Nc3ccc(F)c(Cl)c3)c2cc1OCCCN1CCOCC1.Cl [Gefitinib hydrochloride],0.91868 ± 0.00075
7,Cc1ccc(=O)n(-c2ccccc2)c1 [Pirfenidone],1.24 ± 0.21
8,CCCCNC(=O)NS(=O)(=O)c1ccc(C)cc1 [Tolbutamide],1.13 ± 0.081
9,Cc1ccc(C2OC(CO)C(O)C(O)C2O)cc1Cc1ccc(-c2ccc(F)cc2)s1 (configuration not stated) [Canagliflozin],1.14 ± 0.12
10,COc1ccc(S(=O)(=O)N(C(C)=O)c2ccccc2/C=C/c2cc[n+]([O-])cc2)cc1,0.674 ± 0.091
11,C=CC(=O)Nc1cc(Nc2nccc(-c3cn(C)c4ccccc34)n2)c(OC)cc1N(C)CCN(C)C [Osimertinib (AZD9291)],0.225 ± 0.073
12,COc1ccc2cc1Oc1ccc(cc1)CC1c3c(cc4c(c3Oc3cc5c(cc3OC)CCN(C)C5C2)OCO4)CCN1C (configuration not stated) [Cepharanthine],0.8242 ± 0.0069
13,Cn1c(=O)cc(N2CCCC(N)C2)n(Cc2cc(F)ccc2C#N)c1=O.O=C(O)CCC(=O)O (configuration not stated) [Trelagliptin succinate],0.825 ± 0.15
14,CC(C)(O)c1ccccc1CCC(SCC1(CC(=O)O)CC1)c1cccc(/C=C/c2ccc3ccc(Cl)cc3n2)c1 (configuration not stated) [Montelukast],1.11 ± 0.26
15,CCC1(O)C(=O)OCc2c1cc1n(c2=O)Cc2cc3cc(O)ccc3nc2-1 [(S)-10-Hydroxycamptothecin],0.466 ± 0.076
16,CC(C)(C)c1nc(-c2cccc(NS(=O)(=O)c3c(F)cccc3F)c2F)c(-c2ccnc(N)n2)s1.CS(=O)(=O)O [Dabrafenib Mesylate],0.922 ± 0.18

row,Compound,cell viability
1,CC[N+](CC)(CC)CCOc1cccc(OCC[N+](CC)(CC)CC)c1OCC[N+](CC)(CC)CC.[I-].[I-].[I-] [Gallamine Triethiodide],1.34 ± 0.31
2,COC(=O)c1cc(OC)c2c(c1-c1c(CO)cc(OC)c3c1OCO3)OCO2 [Bicyclol],1.16 ± 0.29
3,CC(=O)OC1(C(C)=O)CCC2C3C=C(Cl)C4=CC(=O)C5CC5C4(C)C3CCC21C (configuration not stated) [Cyproterone Acetate],1.13 ± 0.092
4,COc1c2occc2cc2ccc(=O)oc12 [Methoxsalen],0.933 ± 0.062
5,O=C(O)COc1nn(Cc2ccccc2)c2ccccc12 [Bendazac],1.85 ± 0.092
6,CC1CC2C3CCC4=CC(=O)C=CC4(C)C3(F)C(O)CC2(C)C1C(=O)CO (configuration not stated) [Desoximetasone],0.815 ± 0.23
7,CC1(C)C2CCC1(C)C(O)C2 (configuration not stated) [Borneol],1.27 ± 0.36
8,O=C(O)c1ccccc1Nc1cccc(C(F)(F)F)c1 [Flufenamic acid],1.15 ± 0.34
9,CCCCCOC(=O)Nc1nc(=O)n(C2OC(C)C(O)C2O)cc1F (configuration not stated) [Capecitabine],0.655 ± 0.029
10,CC(CCC(=O)[O-])C1CCC2C3C(O)CC4CC(O)CCC4(C)C3CC(O)C12C.[Na+] (configuration not stated) [Sodium cholate],0.344 ± 0.23
11,CC12CCC(=O)C=C1CCC1C2C(O)CC2(C)C1CCC2(O)C(=O)CO (configuration not stated) [Hydrocortisone],1.41 ± 0.42
12,CC1CCN(C(=O)CC#N)CC1N(C)c1ncnc2[nH]ccc12.O=C(O)CC(O)(CC(=O)O)C(=O)O (configuration not stated),1.2 ± 0.23
13,NC(=O)c1cccc2cn(-c3ccc(C4CCCNC4)cc3)nc12 (configuration not stated) [Niraparib (MK-4827)],0.841 ± 0.011
14,O=C(CCCc1ccccc1)[O][Na] [Sodium Phenylbutyrate],0.51 ± 0.067
15,Clc1ccc(C(c2ccccc2Cl)C(Cl)Cl)cc1 (configuration not stated) [Mitotane],1.2 ± 0.1
16,Nc1c(CC(=O)[O-])cccc1C(=O)c1ccc(Br)cc1.[Na+] [Bromfenac Sodium],0.923 ± 0.095
